In PubChem BioAssay (Tox21):
Active and inactive are the calls of the source. Calls follow the shape of the dose curve; as a rule, active = well fitted activation curve with a large enough effect in the repeat runs; inconclusive = weak or mixed curves; inactive = flat fitted curve, though single readings scatter.

Biological target: Androgen receptor (Homo sapiens) (UniProt P10275)
Assay: qHTS assay to identify small molecule agonists of the androgen receptor (AR) signaling pathway using the MDA cell line (AID 743040; also: nearly all actives have a fitted effect of over 20% in size)
Details: MDA-kb2 AR-luc cells, MMTV luciferase, 16 h; series mostly up to 70.3 µM
Excerpt: National Center for Advancing Translational Sciences [NCATS]
NIH Chemical Genomics Center [NCGC]
U.S. Environmental Protection Agency [EPA]
National Institutes of Environmental Health Sciences [NIEHS]
National Toxicology Program [NTP]
U.S. Food and Drug Administration [FDA]
Androgen receptor (AR), a nuclear hormone receptor, plays a critical role in AR-dependent prostate cancer and other androgen related diseases. Endocrine disrupting chemicals (EDCs) and their interactions with steroid hormone receptors like AR may cause disruption of normal endocrine function as well as interfere with metabolic homeostasis, reproduction, developmental and behavioral functions. To identify the compounds that activate AR signaling, MDA-kb2 AR-luc cell line (from ATCC, deposited by Wilson et al.) was used to screen the Tox21 10K compound library. MDA-kb2 AR-luc cell line is human breast carcinoma cell line that was stably transfected with a luciferase reporter gene under control of the MMTV promoter containing response elements for both androgen receptor (AR) and glucocorticoid receptor (GR).
Tox21 Assay Protocol Summary:
MDA-kb2 AR-luc cells were dispensed at 3,000 cells/5 uL/well of culture medium into white wall/solid-bottom 1536-well plates using a Multidrop Combi (ThermoFisher Scientific, Waltham, MA) dispenser. After the assay plates were incubated at 37C and 0% CO2 for 5 h, 23 nL of compounds dissolved in DMSO, positive controls or DMSO only was transferred to the assay plate by a Pintool station (Kalypsys, San Diego, CA). The plates were incubated at 37C and 0% CO2 for 16 h. Then 4 uL of ONE-Glo reagent (Promega, Madison, WI) was added to each plate using a Bioraptr Flying Reagent Dispenser (FRD) workstation (Beckman Coulter, Indianapolis, IN, USA) and luminescence was quantified on a ViewLux (PerkinElmer, Shelton, CT) plate reader after 30 min incubation at room temperature.

Androgen receptor (Homo sapiens), sequence (P10275 whole entry, looked up): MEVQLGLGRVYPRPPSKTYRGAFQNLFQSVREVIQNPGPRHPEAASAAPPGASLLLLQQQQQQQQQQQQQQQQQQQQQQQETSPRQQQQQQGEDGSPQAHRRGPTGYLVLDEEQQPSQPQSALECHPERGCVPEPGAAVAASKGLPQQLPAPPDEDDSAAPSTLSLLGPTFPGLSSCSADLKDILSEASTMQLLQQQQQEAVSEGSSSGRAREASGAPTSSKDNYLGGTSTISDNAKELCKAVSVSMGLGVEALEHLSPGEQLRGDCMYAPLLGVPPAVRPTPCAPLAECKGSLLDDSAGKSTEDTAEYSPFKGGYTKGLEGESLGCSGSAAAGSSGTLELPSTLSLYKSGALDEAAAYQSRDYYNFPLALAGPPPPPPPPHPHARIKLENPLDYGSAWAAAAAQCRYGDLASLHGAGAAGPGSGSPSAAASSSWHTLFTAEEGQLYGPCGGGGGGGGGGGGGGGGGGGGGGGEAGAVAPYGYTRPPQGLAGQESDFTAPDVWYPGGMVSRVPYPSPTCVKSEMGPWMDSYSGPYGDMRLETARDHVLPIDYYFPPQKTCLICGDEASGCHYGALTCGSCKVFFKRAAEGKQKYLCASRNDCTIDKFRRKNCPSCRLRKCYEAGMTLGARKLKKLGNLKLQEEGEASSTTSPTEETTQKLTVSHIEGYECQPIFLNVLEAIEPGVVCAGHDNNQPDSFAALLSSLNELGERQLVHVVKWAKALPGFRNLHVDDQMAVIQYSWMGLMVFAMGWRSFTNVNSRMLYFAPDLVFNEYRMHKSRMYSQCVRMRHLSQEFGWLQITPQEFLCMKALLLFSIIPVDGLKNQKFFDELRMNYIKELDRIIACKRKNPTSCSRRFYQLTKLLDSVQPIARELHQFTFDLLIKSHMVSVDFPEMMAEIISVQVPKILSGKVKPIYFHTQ

Structure (SMILES)	outcome
CCCCC1(COC(=O)CCC(=O)O)C(=O)N(c2ccccc2)N(c2ccccc2)C1=O	inactive
O=C(Nc1ncc([N+](=O)[O-])s1)c1cccs1	inactive
CN(C)CCOC(c1ccccc1)c1ccccc1	inactive
CCCCOC(=O)c1ccc(O)cc1	inactive
COc1cccc(O)c1O	inactive
C1CCC(C(CC2CCCCN2)C2CCCCC2)CC1 (stereo not given)	inactive
CN(C)C(=O)Nc1ccc(Cl)c(Cl)c1	inactive
COc1ccc2c(c1)c(CC(=O)O)c(C)n2C(=O)c1ccc(Cl)cc1	inactive
CCCCCCc1ccc(O)cc1O	inactive
CCOc1ccc(NC(C)=O)cc1	inactive
